We go through 9 compounds from ChEMBL document CHEMBL1961873, “Compounds: GSK PKIS; Assays: Nanosyn kinase panel” (2012).

Structures are written as SMILES.

The target in test [1] is T1, Inhibitor of nuclear factor kappa-B kinase subunit epsilon (Homo sapiens) (UniProt Q14164).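 Note: reported values are averaged percent inhibition figures against human IKKε.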
T1 sequence (whole entry): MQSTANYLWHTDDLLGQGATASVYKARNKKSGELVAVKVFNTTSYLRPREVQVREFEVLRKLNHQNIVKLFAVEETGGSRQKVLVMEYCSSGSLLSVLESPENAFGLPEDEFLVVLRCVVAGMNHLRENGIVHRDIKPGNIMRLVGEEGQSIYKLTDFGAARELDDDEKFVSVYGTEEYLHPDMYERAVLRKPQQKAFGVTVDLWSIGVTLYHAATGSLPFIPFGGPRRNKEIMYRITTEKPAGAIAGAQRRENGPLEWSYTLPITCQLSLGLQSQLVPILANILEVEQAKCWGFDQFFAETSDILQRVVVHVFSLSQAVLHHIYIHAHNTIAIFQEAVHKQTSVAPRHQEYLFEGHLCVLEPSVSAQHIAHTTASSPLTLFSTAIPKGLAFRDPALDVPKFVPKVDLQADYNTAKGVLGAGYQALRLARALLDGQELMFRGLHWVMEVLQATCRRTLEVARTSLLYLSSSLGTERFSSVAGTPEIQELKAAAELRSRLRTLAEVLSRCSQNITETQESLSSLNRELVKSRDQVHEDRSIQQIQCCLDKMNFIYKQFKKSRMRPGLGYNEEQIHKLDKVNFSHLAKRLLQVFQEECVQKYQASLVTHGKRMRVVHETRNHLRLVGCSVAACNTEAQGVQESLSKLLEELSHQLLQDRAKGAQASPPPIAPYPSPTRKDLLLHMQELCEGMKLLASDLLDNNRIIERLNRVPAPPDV
The note with it: at 1 µM.

Test [2] deals with T2, Serine/threonine-protein kinase Nek1 (Homo sapiens) (UniProt Q96PY6).
T2 sequence (whole entry): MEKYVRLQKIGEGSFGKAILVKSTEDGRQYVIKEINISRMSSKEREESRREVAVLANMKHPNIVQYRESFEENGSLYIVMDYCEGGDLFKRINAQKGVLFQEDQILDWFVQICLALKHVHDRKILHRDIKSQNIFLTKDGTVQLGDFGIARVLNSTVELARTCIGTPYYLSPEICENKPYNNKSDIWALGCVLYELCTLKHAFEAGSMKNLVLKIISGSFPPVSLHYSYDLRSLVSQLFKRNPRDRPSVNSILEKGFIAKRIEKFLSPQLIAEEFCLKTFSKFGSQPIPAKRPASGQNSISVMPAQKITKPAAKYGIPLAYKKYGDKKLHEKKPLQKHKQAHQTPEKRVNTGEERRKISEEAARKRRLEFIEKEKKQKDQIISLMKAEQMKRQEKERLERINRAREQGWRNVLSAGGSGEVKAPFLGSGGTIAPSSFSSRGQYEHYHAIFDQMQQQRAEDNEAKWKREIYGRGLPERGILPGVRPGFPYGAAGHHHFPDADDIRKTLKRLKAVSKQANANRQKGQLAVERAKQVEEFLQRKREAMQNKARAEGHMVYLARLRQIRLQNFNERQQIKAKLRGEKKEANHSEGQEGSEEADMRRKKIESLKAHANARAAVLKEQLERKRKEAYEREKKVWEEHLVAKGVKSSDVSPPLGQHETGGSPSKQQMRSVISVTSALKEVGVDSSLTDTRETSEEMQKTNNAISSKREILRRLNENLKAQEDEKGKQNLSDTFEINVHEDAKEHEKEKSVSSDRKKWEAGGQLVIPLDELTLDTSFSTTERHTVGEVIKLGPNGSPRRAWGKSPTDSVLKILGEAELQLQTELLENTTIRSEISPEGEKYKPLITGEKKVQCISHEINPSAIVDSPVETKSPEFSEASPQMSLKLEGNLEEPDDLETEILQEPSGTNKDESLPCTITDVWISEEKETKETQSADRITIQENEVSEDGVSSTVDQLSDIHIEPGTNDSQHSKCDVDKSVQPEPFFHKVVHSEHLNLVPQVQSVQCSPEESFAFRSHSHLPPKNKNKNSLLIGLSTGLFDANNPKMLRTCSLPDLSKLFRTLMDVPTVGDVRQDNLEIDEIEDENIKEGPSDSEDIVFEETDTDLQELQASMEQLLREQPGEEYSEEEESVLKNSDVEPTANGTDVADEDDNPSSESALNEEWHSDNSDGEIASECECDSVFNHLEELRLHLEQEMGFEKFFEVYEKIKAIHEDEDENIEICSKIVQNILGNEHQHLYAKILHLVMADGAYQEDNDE
The following applies: at 0.1 µM.

The target of test [3] is T2, Serine/threonine-protein kinase Nek1 (Homo sapiens). The following applies: at 1 µM.
In test [4] the target is T3, Serine/threonine-protein kinase Nek2 (Homo sapiens) (UniProt P51955).
T3 sequence (whole entry): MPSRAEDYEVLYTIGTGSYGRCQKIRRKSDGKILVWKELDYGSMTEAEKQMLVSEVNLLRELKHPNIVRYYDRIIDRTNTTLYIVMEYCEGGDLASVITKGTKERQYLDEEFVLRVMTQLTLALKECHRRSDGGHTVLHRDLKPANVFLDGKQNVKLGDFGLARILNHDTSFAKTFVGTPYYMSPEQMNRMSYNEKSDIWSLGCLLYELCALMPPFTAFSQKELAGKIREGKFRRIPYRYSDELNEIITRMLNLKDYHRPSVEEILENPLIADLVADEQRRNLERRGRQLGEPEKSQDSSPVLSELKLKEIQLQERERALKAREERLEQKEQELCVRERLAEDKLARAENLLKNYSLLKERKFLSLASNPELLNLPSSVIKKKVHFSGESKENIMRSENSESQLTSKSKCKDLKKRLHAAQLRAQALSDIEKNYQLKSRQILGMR
The note with it: at 0.1 µM.

Test [5] deals with T3, Serine/threonine-protein kinase Nek2 (Homo sapiens). The following applies: at 1 µM.
In test [6] the target is Serine/threonine-protein kinase Nek6 (Homo sapiens) (UniProt Q9HC98). The note with it: at 0.1 µM.
Test [7] shares this target. The following applies: at 1 µM.
For test [8], the target named is Serine/threonine-protein kinase Nek7 (Homo sapiens) (UniProt Q8TDX7). The following applies: at 0.1 µM.
For test [9] the target is unchanged. The following applies: at 1 µM.
Test [10] concerns the target T4, Serine/threonine-protein kinase Nek9 (Homo sapiens) (UniProt Q8TD19).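 Note: reported value is the mean percent inhibition of NEK9.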
T4 sequence (whole entry): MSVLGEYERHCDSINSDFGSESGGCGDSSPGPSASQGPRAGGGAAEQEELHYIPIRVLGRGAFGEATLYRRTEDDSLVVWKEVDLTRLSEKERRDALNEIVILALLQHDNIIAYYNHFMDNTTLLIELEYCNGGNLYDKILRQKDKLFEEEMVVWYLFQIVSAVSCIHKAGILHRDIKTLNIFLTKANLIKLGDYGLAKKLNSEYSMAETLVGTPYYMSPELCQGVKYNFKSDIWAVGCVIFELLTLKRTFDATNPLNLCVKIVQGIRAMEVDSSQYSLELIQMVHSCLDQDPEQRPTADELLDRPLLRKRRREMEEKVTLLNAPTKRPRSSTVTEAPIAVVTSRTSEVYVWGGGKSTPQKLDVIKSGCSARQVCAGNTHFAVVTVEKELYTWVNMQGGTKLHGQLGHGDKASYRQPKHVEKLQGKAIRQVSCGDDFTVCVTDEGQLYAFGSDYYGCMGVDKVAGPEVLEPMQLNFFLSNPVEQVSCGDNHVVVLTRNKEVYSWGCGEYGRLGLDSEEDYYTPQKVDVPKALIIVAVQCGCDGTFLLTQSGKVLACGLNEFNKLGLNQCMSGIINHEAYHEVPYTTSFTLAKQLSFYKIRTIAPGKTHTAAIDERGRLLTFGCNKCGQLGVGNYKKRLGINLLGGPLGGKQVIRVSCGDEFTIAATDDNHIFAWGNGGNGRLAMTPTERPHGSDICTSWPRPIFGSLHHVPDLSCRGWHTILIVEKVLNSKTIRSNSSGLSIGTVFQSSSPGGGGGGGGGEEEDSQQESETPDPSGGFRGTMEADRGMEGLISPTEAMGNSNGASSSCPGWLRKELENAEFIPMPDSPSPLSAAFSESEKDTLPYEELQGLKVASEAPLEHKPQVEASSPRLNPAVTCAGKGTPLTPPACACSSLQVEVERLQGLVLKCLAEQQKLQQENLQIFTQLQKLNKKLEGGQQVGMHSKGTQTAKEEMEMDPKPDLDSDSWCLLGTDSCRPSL
The note with it: at 0.1 µM.

Sequence of Serine/threonine-protein kinase Nek6 (Homo sapiens) (Q9HC98 whole entry): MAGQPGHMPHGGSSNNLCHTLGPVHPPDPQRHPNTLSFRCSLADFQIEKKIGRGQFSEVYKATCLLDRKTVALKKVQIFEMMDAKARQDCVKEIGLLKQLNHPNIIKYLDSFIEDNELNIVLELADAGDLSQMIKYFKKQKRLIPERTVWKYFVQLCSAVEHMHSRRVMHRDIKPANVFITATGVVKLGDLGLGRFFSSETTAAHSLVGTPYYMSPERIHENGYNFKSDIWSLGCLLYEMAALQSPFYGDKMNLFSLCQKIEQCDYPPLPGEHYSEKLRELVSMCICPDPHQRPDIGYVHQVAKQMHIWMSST
Sequence of Serine/threonine-protein kinase Nek7 (Homo sapiens) (Q8TDX7 whole entry, looked up): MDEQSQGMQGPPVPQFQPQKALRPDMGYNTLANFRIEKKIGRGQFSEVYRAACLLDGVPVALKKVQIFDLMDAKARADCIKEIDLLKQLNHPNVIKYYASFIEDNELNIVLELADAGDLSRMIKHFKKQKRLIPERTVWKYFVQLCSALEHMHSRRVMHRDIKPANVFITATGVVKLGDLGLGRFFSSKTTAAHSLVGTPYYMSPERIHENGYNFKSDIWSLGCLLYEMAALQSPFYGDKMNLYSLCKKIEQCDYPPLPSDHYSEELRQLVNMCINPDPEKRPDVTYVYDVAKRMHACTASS

One may read the inhibition as the relative decrease from the control value, in per cent. Consider `COc1ccccc1Nc1ncc(-c2ccccc2)o1`, for which the inhibition in [1] stood at 7.83%; in test [2], 3.62%; in [3], 3%; in test [4] it was 6.46%; in test [5], 6.16%; in test [6], 0.52%. The inhibition in test [7] came out at 1.67%; in test [8], 2.39%; in test [9], 5.45%; in test [10], 5.2%.

For the compound `COc1cc(C)c(NC(=O)CN(C)C)cc1Nc1nc(Nc2cccc(F)c2C(N)=O)c2cc[nH]c2n1`, the inhibition in test [1] is 5.68%; in test [2], 1.77%; in test [3], -0.24%; in test [4], 3.86%; in [5], 3.95%; in test [6], -0.84%. For the same compound, the inhibition was -0.26% in test [7], 4.83% in test [8], 9.65% in test [9] and 7.92% in [10].

For the compound `O=C1NC(=O)C(N2CCc3ccccc32)=C1c1ccc(Cl)cc1`, the inhibition is 3.58% in test [1]; 3.18% in test [2]; 2.69% in test [3]; 6.49% in [4]; 7.76% in [5]; -0.04% in [6]. Further, the inhibition in test [7] was -0.02%; in test [8], 6.9%; in test [9], 4.24%; in [10], 5.67%.

Consider `CS(=O)(=O)CCNCc1ccc(-c2ccc3ncnc(Nc4ccc(OCc5ccccc5)c(Cl)c4)c3c2)o1`, for which the inhibition was -0.15% in test [1]; 1.25% in [2]; 2.81% in test [3]; 1.61% in test [4]; 0.43% in test [5]; 3.37% in test [6]. Besides, the inhibition in [7] was -1.04%; in test [8] it was 0.02%; in test [9], 2.5%; in [10], -1.85%.

`CCN1CCC(CC(=O)Nc2n[nH]c3nc(-c4cccs4)c(Br)cc23)CC1`: the inhibition in [1] is -3.61%; in [2], -1.51%; in [3], 0.77%; in test [4] it was -1.87%; in test [5] it was -2.3%; in test [6] it was -1.1%. Further, the inhibition in test [7] was -2.19%; in test [8], 0.31%; in test [9], -4.11%; in [10] it was 0.24%.

Consider `Cc1ccc(NC(=O)c2ccnc(N3CCCC3)c2)cc1-c1ccc(C(=O)NCC2CC2)cc1`, for which the inhibition in [1] was 5.3%; in test [2] it was 2.74%; in [3], 2.36%; in [4], 5.44%; in [5], 5.04%; in test [6], 1.43%. The inhibition in test [7] came out at 0.15%; in test [8], 6.37%; in test [9], 4.61%; in [10], 5.79%.

As for `c1cnn2ncc(-c3ccnc(Nc4ccc5c(c4)OCCO5)n3)c2c1`, the inhibition amounted to 20.5% in test [1]; 4.85% in test [2]; 20.4% in test [3]; 4.88% in test [4]; 15.4% in test [5]; 3.89% in test [6]. Moreover, the inhibition in [7] worked out at 4.5%; in [8], 3.53%; in test [9] it was 6.49%; in test [10], 16.2%.

`Cc1cccc(-c2n[nH]cc2-c2ccc3ncccc3n2)n1`: the inhibition in test [1] came out at 2.37%; in test [2], 2.07%; in test [3] it was 2.35%; in test [4], 1.59%; in test [5], 1.08%; in test [6], 1.75%. Further, the inhibition in test [7] turned out to be 3.64%; in test [8] it was 2.98%; in test [9], 1.74%; in [10], 1.6%.

Turning to `CC1=C(C(=O)Nc2ccc3[nH]ncc3c2)C(c2ccc(Cl)c(Cl)c2)CC(=O)N1` (stereo not given), the inhibition in test [1] was -0.94%; in test [2], 0.09%; in test [3] it was -0.51%; in test [4] it was 1.92%; in test [5], 1.44%; in test [6], -0.99%. The inhibition was -2.51% in test [7], 2.34% in test [8], 3.79% in [9] and 7.85% in test [10].
